Source: PubChem BioAssay
Sampled rows, rich in hits. Any-hit rate of the full collection: about 7.7%.
Sm TGR block: blocks Schistosoma mansoni thioredoxin glutathione reductase; Q962Y6; purified TGR, DTNB reduction, TNB absorbance 405 nm; Potency, µM (top dose mostly 114 µM), without a hit: at the top dose activity change, negative = inhibition, hits mostly inhibitors; 3% of 360,000 active; AID 485364; further: potency means the concentration at half of the fitted maximal effect; nearly all actives have a fitted effect of over 60% in size
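TGR 20 nM + NADPH 100 uM (dispensed conc.), cpd preinc 15 min RT; start with NADPH (500 uM addition) then DTNB (15 mM addition). Kinetic TNB absorbance, 405 nm filter. Four-parameter Hill fit across titration.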
Giardia FBPA inh: inhibitors of Giardia lamblia fructose-1,6-bisphosphate aldolase; A8B2U2; purified Giardia FBPA; Potency, µM (top dose mostly 59.6 µM), without a hit: top-dose activity, negative = inhibition, actives largely listed as inhibitors; 0.71% of 290,000 active; further: potency means the concentration at half of the fitted maximal effect; nearly all actives have a fitted effect of over 55% in size
Target sequence (A8B2U2 whole entry, looked up): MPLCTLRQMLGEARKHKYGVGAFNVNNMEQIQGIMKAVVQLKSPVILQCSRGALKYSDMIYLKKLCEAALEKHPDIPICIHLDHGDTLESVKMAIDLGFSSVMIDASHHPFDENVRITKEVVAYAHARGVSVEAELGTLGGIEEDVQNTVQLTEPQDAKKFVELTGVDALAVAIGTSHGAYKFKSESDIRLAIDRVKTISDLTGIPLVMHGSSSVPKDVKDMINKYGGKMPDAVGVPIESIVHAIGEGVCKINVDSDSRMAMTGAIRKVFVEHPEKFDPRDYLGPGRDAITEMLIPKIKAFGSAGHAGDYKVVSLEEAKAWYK
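Giardia FBPA (40 nM reagent) was preincubated 10 min at RT with compound (up to 57.5 uM final), then substrate plus GAPDH/TPI/NAD/arsenate coupling system with diaphorase/resazurin was added; resorufin fluorescence (525/598 nm) was read after 20 min.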
FMDV inh: antivirals against foot and mouth disease virus | FMDV antiviral cell-based qHTS | Potency, µM (highest dose often 57.9 µM), for inactives: at the top dose activity change, negative = inhibition, hits mostly inhibitors | 1.2% of 410,000 active | AID 1159524; calls by dose curve; tested in HEK293T cells; further: read-out not given here; potency means the concentration at half of the fitted maximal effect; nearly all actives have a fitted effect of over 45% in size
HCMV antiviral: human cytomegalovirus inhibition. HFF cells, HCMV-luciferase reporter, 72 h; active compounds read low. activity change, negative = inhibition, % at 57.5 µM. 4.5% of 410,000 active. AID 1259415; in the data active means activity change below about -60%; inconclusive means no clear call, values can overlap the other calls; inactive means above about -39%
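Two-dose cell screen: HFF monolayers treated with compounds and infected with luciferase-expressing HCMV at 1 PFU/cell, 72 h at 37C, then lysed for luciferase measurement.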
TbPYK inhibitor: inhibitors of Trypanosoma brucei pyruvate kinase; Q57TT1; Potency, µM (top dose mostly 76.8 µM), inactives show at the highest dose activity, negative = inhibition, usual class: inhibitors; 0.12% of 410,000 active; AID 624173; TbPYK enzyme, Kinase-Glo Plus ATP luminescence, 45 min; further: potency means the concentration at half of the fitted maximal effect; nearly all actives have a fitted effect of over 50% in size
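Readout: single end-point luminescence (Kinase-Glo Plus, 10 min). Reaction conditions were TbPYK/substrate plus 130 uM ADP, 45 min at RT, pH 7.2 TEA buffer. No-enzyme wells served as controls, and data were normalized before concentration-response fitting.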
RE007 growth inh: less growth of the S. pombe RE007 Vpr strain | 0.21% of 360,000 active | Potency, µM (highest dose often 92.2 µM), for the others: at the highest dose activity change, negative = less growth, most hits filed as inhibitors | S. pombe RE007 Vpr strain, BacTiter-Glo ATP luminescence, 24 h; active means well fitted falling curve with a large enough effect; inconclusive means small, poorly fitted or top-dose-only effect; inactive means no such curve, though single readings can be large or run the other way; further: potency means the concentration at half of the fitted maximal effect; nearly all actives have a fitted effect of over 50% in size
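Fission yeast RE007 carrying one integrated HIV-1 vpr copy, seeded at OD 0.01 in PMG+AL medium with 23 nL pinned compound. Grown 24 h at 30 degrees; viability read by BacTiter-Glo luminescence after 5 min.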
* marks the source's active call; other numbers are inactive results; u = inconclusive; x = no result given; [ ] = remark or other dose. Unless noted, the call rests on the fitted dose curve; in most records, active means well fitted curve in the direction sought with a large enough effect; inconclusive means small, poorly fitted or top-dose-only effect, or another doubt; inactive means no such curve, though single readings can be large; an effect the other way counts as inactive or inconclusive. On the % scale 0 is the no-effect control and ±100 the full control effect.

SMILES	Sm TGR block	Giardia FBPA inh	FMDV inh	HCMV antiviral	TbPYK inhibitor	RE007 growth inh
CCOC(=O)c1cc(S(=O)(=O)NCc2cccc(Cl)c2)[nH]n1	-13%	x	32%	9	-4%	x
COc1ccc(OC)c(NC(=O)c2c(NCc3ccc(C)o3)sc3c2CCC(C)C3)c1 (centres undefined)	40µM*	x	0%	-1	u	x
O=C(NCC(c1cccs1)S(=O)(=O)c1cccs1)c1ccc(Cl)cc1 (centres undefined)	25µM*	x	u	10	-1%	x
COc1cc(CNCCSc2nnnn2C)ccc1OCc1ccccc1	1%	x	29%	u	2%	x
CC(C)CCn1c(N2CCC(C(N)=O)CC2)nc2c1c(=O)[nH]c(=O)n2C	0%[11.4 µM]	3%	-18%	-94*	0%	-1%
COc1ccc(C(=O)NC(=S)NCCc2ccccc2)cc1	x	-4%	26%	-17	-12%	10%
CCOc1ccc(/C=C/c2nc(C#N)c(NCc3ccccc3)o2)cc1	-7%	x	u	-93*	-2%	x
COc1ccc(NC(=O)CC2CCCC2)cc1S(=O)(=O)N1CCCCC1	5%	1%	-21%	-40	7%	5%
COC(=O)Cn1c(CN2CCc3ccccc3C2)nc2c1c(=O)n(C)c(=O)n2C	-5%	-17%	u	-66*	-3%	0%
Cc1ccc(NC(=O)CCS(=O)(=O)c2cc(Br)cc3c2N(C(=O)C2CC2)CC3)cc1	-5%	x	-12%	8	0%	x
Cc1cccc(OCc2n(CC(=O)OC3CC(C)CCC3C(C)C)c3ccccc3[n+]2C)c1 (centres undefined)	6%	3%	u	x	-5%	14%
Cc1ccc(NC(=O)C(C)Sc2nnc(C)n2CC2CCCO2)cc1 (centres undefined)	7%	-13%	-8%	-71*	2%	6%
CCOC(=O)c1ccc(NC(=O)C2CCCN(c3ncnc4onc(C)c34)C2)cc1 (centres undefined)	-1%	x	0%	-75*	2%	x
O=C(Nc1ccc(Oc2cccnc2)cc1)C1CCN(Cc2cccc(Cl)c2)CC1	4%	1%	-12%	-79*	-2%	4%
COc1ccc(NC(c2ccccc2)c2ccncc2)cc1 (centres undefined)	40µM*	u	-14%	-2	2%	-12%
c1csc(CNc2nc(-c3cccs3)nc3ccccc23)c1	0%	-2%	-29%	-61*	3%	-15%
Cc1cccc(C(=O)NCC(c2ccco2)S(=O)(=O)c2cccs2)c1 (centres undefined)	7.1µM*	x	-4%	7	-2%	x
CCOc1ccc(NS(=O)(=O)c2ccc3[nH]c4c(c3c2)CCCCC4)cc1	-1%	x	0%	-103*	-11%	x
O=c1c(-c2cccs2)nc2cnc(Oc3cccc(Cl)c3)nc2n1C1CC1	x	-9%	-29%	x	2%	x
COc1cccc2c1OC[C@@H](CO)[C@H]2N(C)C(=O)Nc1ccc(Cl)cc1Cl	-28%	2%	-2%	-62*	0%	-29%
CC(=O)c1ccc(F)c(-c2cc(C)cc3c2OC(CNC(=O)Cc2ccc4c(c2)OCO4)C3)c1 (centres undefined)	x	x	-8%	x	x	x
CN(C)C(=O)C[C@H]1C[C@@H]2c3cc(NC(=O)NC4CCCC4)ccc3O[C@@H]2[C@@H](CO)O1	x	x	x	-15	x	x
NC[C@H]1O[C@H](O[C@H]2[C@H](O)[C@@H](O[C@H]3O[C@H](CO)[C@@H](O)[C@H](N)[C@H]3O)[C@H](N)C[C@@H]2N)[C@H](N)[C@@H](O)[C@@H]1O	x	x	-2%	x	x	x
Cc1cc(Br)ccc1NC(=S)NCCc1ccccc1	-5%	x	22%	-66*	-4%	-3%
COc1ccc(CC(=O)Nc2ccc3nc(Nc4cccc(Cl)c4)cc(C)c3c2)cc1OC	-4%	x	u	-69*	-4%	x
Cc1cc(C)c[n+](C2=C([O-])c3ccccc3C(=O)/C2=N\S(=O)(=O)c2cccs2)c1	-13%	-47%	40µM*	0	-5%	-9%
CCc1nnc2c3ccccc3nc(Nc3ccccc3OC)n12	6%	x	-17%	-11	-1%	x
O=C1CCCc2c1sc1nc3n(c(=O)c21)CCCCC3	-7%	-9%	60%	92	4%	3%
O=C(CSc1cccc[n+]1[O-])c1ccccc1Br	0%	-10%	19%	-6	2%	22µM*
O=C(CN1CCCc2ccccc21)N/N=C/c1c(O)ccc2ccccc12	-8%	-8%	u	-98*	-4%	5%
